Test results taken from the supplement of paper PMC8047044.
Where “and” joins values, the source holds several entries; their conditions need not be identical. Identical values can stand only once.

Test system: Neuro-2a
Experiment: neurite formation score, plate-normalized to DMSO control mean 5.04 (score (0-8 scale)); higher = more or longer neurites
Conditions: 0.1 µM
Method: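 Neuro-2a mouse neuroblastoma cells in PLL-coated 96-well plates were pre-treated for 1 h in DMEM(+) with each kinase inhibitor at 0.1 µM, then switched to serum-free DMEM(-) with inhibitor to induce neurite outgrowth and fixed about 2-3 h later. Three blinded observers scored neurite formation from 0 (no neurites) to 8 (long neurites on almost all cells).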

Structure (SMILES)	neurite formation score
O=C(O)CCC(=O)Nc1ccc(Br)cn1 [Bikinin]	1.42
CC(C)(C)c1nc(-c2cccc(NS(=O)(=O)c3c(F)cccc3F)c2F)c(-c2ccnc(N)n2)s1	5.25
N#Cc1c(NC(=O)c2cccc3ccccc23)sc2c1CCCC2	0.751
CCOc1cc(C(=O)N2CCC(N3CCN(C)CC3)CC2)ccc1Nc1ncc2c(n1)N(C1CCCC1)c1ccccc1C(=O)N2C	4.25
COc1ccc(C(=O)Nc2sc3c(c2C(N)=O)CCCC3)cc1OC	4.71
CO[C@H]1C[C@@H]2CC[C@@H](C)[C@@](O)(O2)C(=O)C(=O)N2CCCC[C@H]2C(=O)O[C@H]([C@H](C)C[C@@H]2CC[C@@H](OP(C)(C)=O)[C@H](OC)C2)CC(=O)[C@H](C)/C=C(\C)[C@@H](O)[C@@H](OC)C(=O)[C@H](C)C[C@H](C)/C=C/C=C/C=C/1C [Ridaforolimus (Deforolimus, MK-8669)]	1.42
COc1cc2c(Nc3ccc(NC(=O)c4ccccc4)cc3)ncnc2cc1OCCCN1CCOCC1	4.58
Cc1c(F)cc(C(=O)NC2CC2)cc1-c1ccc(C(=O)NCC(C)(C)C)cn1 [Losmapimod]	4.75
O=C(c1ccc(F)c(F)c1Nc1ccc(I)cc1F)N1CC(O)([C@@H]2CCCCN2)C1 [Cobimetinib]	4.71
FC(F)c1nc2ccccc2n1-c1nc(N2CCOCC2)nc(N2CCOCC2)n1	4.21
O=C1c2ccc(Nc3ccc(F)cc3F)cc2CCc2ccc(OC[C@H](O)CO)cc21 [Skepinone-L]	5.25
Cc1cc2c(F)c(Oc3ncnn4cc(OC[C@@H](C)O)c(C)c34)ccc2[nH]1	4.38
O=C(Nc1cccc(Nc2ncc(Br)c(NCCc3cnc[nH]3)n2)c1)N1CCCC1	4.71
COc1cc(N2CCC(N3CCN(C)CC3)CC2)ccc1Nc1ncc(Cl)c(Nc2ccccc2S(=O)(=O)C(C)C)n1	5.54
c1cc(-c2cnn3cc(-c4ccc(OCCN5CCCCC5)cc4)cnc23)ccn1 [Dorsomorphin 2HCl]	3.92
O=C(NCCO)c1cccc(-c2cc(Nc3ccc(OC(F)(F)F)cc3)ncn2)c1	4.92
OCCn1cc(-c2ccc3c(c2)CC/C3=N\O)c(-c2ccncc2)n1	4.58
Nc1cccc(S(=O)(=O)N2CCCN(S(=O)(=O)c3ccc4c(c3)OCCO4)CC2)c1	4.09
O=C(/C=C/c1ccc2ccccc2n1)c1ccncc1	3.08
O=C1C(c2c(O)[nH]c3ccccc23)=Nc2ccccc21 [Indirubin]	4.42

Structure (SMILES)	neurite formation score
Cc1ncc(-c2ccnc(Nc3ccc(S(C)(=O)=O)cc3)n2)n1C(C)C	3.54
CC(C)(O)CC(=O)NCCn1ccc2ncnc(Nc3ccc(Oc4cccc(C(F)(F)F)c4)c(Cl)c3)c21	4.42
CN(C)Cc1cccc(N=C(c2ccccc2)c2c(O)[nH]c3cc(C(=O)N(C)C)ccc23)c1	5.54
Cc1cc(C)nc(NS(=O)(=O)c2ccc(NC(=S)NC(=O)COc3ccc(Br)cc3Cl)cc2)n1	3.88
Oc1ccc(-c2nc(-c3ccc(F)cc3)c(-c3ccncc3)[nH]2)cc1	4.71
CNC(=O)c1c(F)cccc1Nc1nc(Nc2cc3c(cc2OC)CCN3C(=O)CN(C)C)nc2[nH]ccc12	4.58
Cn1cc(-c2[nH]c3cc(NC(=O)[C@H](N)C4CCCCC4)cc4c3c2C=NNC4=O)cn1	4.25
CN1CCN(CCOc2cc(OC3CCOCC3)c3c(Nc4c(Cl)ccc5c4OCO5)ncnc3c2)CC1 [Saracatinib (AZD0530)]	3.38
Cc1cc2c(F)c(Oc3ncnn4cc(OC[C@@H](C)OC(=O)[C@H](C)N)c(C)c34)ccc2[nH]1	4.04
Cc1ccc(-n2nc(C(C)(C)C)cc2NC(=O)Nc2ccc(OCCN3CCOCC3)c3ccccc23)cc1 [BIRB 796 (Doramapimod)]	4.21
Cc1ccc(Nc2nccc(N(C)c3ccc4c(C)n(C)nc4c3)n2)cc1S(N)(=O)=O	3.71
Clc1ccc(Nc2nnc(Cc3ccncc3)c3ccccc23)cc1 [Vatalanib (PTK787) 2HCl]	3.71
CNC(=O)c1cc(Oc2ccc3nc(N[C@@H]4CCCC[C@H]4O)sc3c2)ccn1	4.75
COc1cc2c(c(OC)c1OC)-c1c(cc3c(c1OC)OCO3)CC(C)C(C)C2 (stereo not given) [Schizandrin B]	5.08
Cc1ccc(NC(=O)c2ccc(CN3CCN(C)CC3)cc2)cc1Nc1nccc(-c2cccnc2)n1 [Imatinib (STI571)]	1.42
CC(C)(C)Cn1c(N)nc2ccc(-c3[nH]c(C(C)(C)C)nc3-c3ccc(F)cc3)nc21	5.54
CC(=O)c1c(C)c2cnc(Nc3ccc(N4CCNCC4)cn3)nc2n(C2CCCC2)c1=O	4.88 and 4.54
COc1cc2ncnc(Nc3ccc(F)c(Cl)c3)c2cc1OCCCN1CCOCC1 [Gefitinib (ZD1839)]	4.88
COc1cc2c(N3CCN(C(=O)Nc4ccc(OC(C)C)cc4)CC3)ncnc2cc1OCCCN1CCCCC1 [Tandutinib (MLN518)]	4.58
Cc1cnc(NC(=O)Nc2cc(Br)c(C)cc2OC[C@@H]2CNCCO2)cn1	4.58
